# About 79,000 compounds went through this panel and 15% of them were active in at least one assay; those are over-represented in the sample as a whole. Values without a mark were called inactive. Activity calls are given as the source filed them. Rule as the data show it: active = growth inhibition above about 70%; inactive = the rest.
# Tests used:
# [1] = NCI Yeast Anticancer Drug Screen. Data for the rad50 strain (AID 155);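 also: 0% = growth of vehicle-only cultures of the same strain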; details: S. cerevisiae rad50 strain growth inhibition, active compounds read high
# Summary of the method: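 Yeast carrying a defined DNA repair defect were exposed to test compounds, and growth was compared with vehicle-treated controls to give percent inhibition.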
# [2] = NCI Yeast Anticancer Drug Screen. Data for the mec2-1 strain (AID 157); details: S. cerevisiae mec2-1 strain, active compounds read high
# Summary of the method: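 mec2-1 yeast strain, carrying an alteration in DNA damage repair or cell cycle control, was exposed to compounds; growth inhibition was measured relative to vehicle-treated controls.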
# [3] = NCI Yeast Anticancer Drug Screen. Data for the sgs1 mgt1 strain (AID 161);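 also: 0% = growth of cultures given vehicle only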; details: S. cerevisiae sgs1 mgt1 strain, active compounds read high
# Summary of the method: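 Compounds are added to genetically altered yeast, and growth is compared with cultures given vehicle alone to give percent inhibition.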
# [4] = NCI Yeast Anticancer Drug Screen. Data for the cln2 rad14 strain (AID 165);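 also: 0% = growth equal to vehicle treated cultures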; details: S. cerevisiae cln2 rad14 strain, active compounds read high
# Summary of the method: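 Yeast carrying cln2 and rad14 alterations (cell cycle control and DNA damage repair) were exposed to compounds. Growth inhibition was measured against vehicle-treated controls.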
# [5] = NCI Yeast Anticancer Drug Screen. Data for the bub3 strain (AID 167); details: S. cerevisiae bub3 mutant strain, active compounds read high
# Summary of the method: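 Compounds were applied to a genetically altered yeast strain carrying a cell-cycle control defect. Growth inhibition was scored against vehicle-treated controls.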
# [6] = NCI Yeast Anticancer Drug Screen. Data for the mlh1 rad18 strain (AID 175); details: S. cerevisiae mlh1 rad18 strain growth inhibition, active compounds read high
# Summary of the method: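 Growth inhibition of the yeast strain was measured after compound exposure and expressed relative to vehicle-treated controls. The strain carries defined defects in DNA damage repair.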
# [7] = at 5.0 µM (retest, dose inferred, filed as 0.5)
# [8] = at 50.0 µM (retest, dose inferred, filed as 5.0)
SMILES,"growth inhibition [1, 7]","growth inhibition [1, 8]",growth inhibition ([1]; at 50.0 µM),"growth inhibition [2, 7]","growth inhibition [2, 8]",growth inhibition ([2]; at 50.0 µM),"growth inhibition [3, 7]","growth inhibition [3, 8]",growth inhibition ([3]; at 50.0 µM),"growth inhibition [4, 7]","growth inhibition [4, 8]",growth inhibition ([4]; at 50.0 µM),"growth inhibition [5, 7]","growth inhibition [5, 8]",growth inhibition ([5]; at 50.0 µM),"growth inhibition [6, 7]","growth inhibition [6, 8]",growth inhibition ([6]; at 50.0 µM)
CN(C)CC1(C)CC/C(=C\c2ccc(Cl)cc2)C1=O (configuration not stated),3%,28%,62%,-14%,16%,38.2%,7%,39%,67.7%,10%,36%,52.5%,15%,65%,35.4%,9%,57%,71.1% (active)
O=C(CCl)N(Cc1ccccc1)Cc1ccccc1,-2%,92% (active),84% (active),-1%,95% (active),92.1% (active),-8%,94% (active),89.5% (active),2%,84% (active),42.5%,6%,92% (active),85% (active),-1%,92% (active),78.6% (active)
Cc1c(N=Nc2c(S(=O)(=O)O)cc3cc(S(=O)(=O)O)c(N=Nc4c(C)n(C)n(-c5ccccc5)c4=O)c(O)c3c2O)c(=O)n(-c2ccccc2)n1C,-20%,-13%,3.25%,-18%,-31%,32.8%,-7%,26%,4.15%,7%,8%,36.4%,-19%,-11%,-29.4%,5%,-7%,-6.6%
C=CCOc1ccc(C2(c3ccc(OCC=C)cc3)C(=O)Nc3ccccc32)cc1,1%,90% (active),84.1% (active),-8%,92% (active),86.8% (active),8%,90% (active),89.2% (active),24%,91% (active),86.5% (active),6%,93% (active),87.9% (active),5%,88% (active),86.6% (active)
CCCCCCc1ccc(O)cc1O,5%,98% (active),99.5% (active),-3%,100% (active),99.8% (active),-1%,100% (active),99.5% (active),-4%,99% (active),99.5% (active),-1%,99% (active),99.5% (active),-1%,99% (active),36%
CN(C)Cc1cc(N=Nc2ccc(Cl)c(Cl)c2)ccc1O,-16%,46%,86.5% (active),-11%,31%,64.4%,-20%,44%,82.7% (active),-31%,34%,71.8% (active),-33%,40%,88.5% (active),0%,56%,84.7% (active)
CCCCCCCCCCCCOC(=O)C[N+]1(C)CCCCC1,92% (active),99% (active),43.5%,93% (active),99% (active),99.8% (active),99% (active),99% (active),39.4%,67%,99% (active),98.5% (active),99% (active),99% (active),99.7% (active),33%,99% (active),99.5% (active)
CCCCCC1OC(CCCCC)OC(CCCCC)O1 (configuration not stated),-10%,33%,10.2%,13%,-19%,6.6%,0%,7%,16.3%,4%,3%,8.25%,-12%,20%,-13.9%,-8%,-3%,11.7%
CCCCCC(/C=N/NC(N)=S)C(O)(C(F)(F)F)C(F)(F)F (configuration not stated),-21%,51%,77.6% (active),-17%,47%,62.4%,-7%,28%,73% (active),-11%,77% (active),61%,-11%,77% (active),35%,-27%,78% (active),67.9%
CC12OC(=O)C(C(N)=O)=C1C=C(c1ccccc1)CC2c1ccccc1 (configuration not stated),-1%,23%,65%,12%,53%,43.9%,-5%,67%,86.8% (active),-3%,21%,82.5% (active),-4%,60%,87.5% (active),11%,83% (active),86.1% (active)
CCC[CH2][Sn]1([CH2]CCC)[O]CC([CH2][Sn]([c]2ccccc2)([c]2ccccc2)[c]2ccccc2)[O]1 (configuration not stated),100% (active),100% (active),90.3% (active),97% (active),97% (active),91.7% (active),99% (active),99% (active),90.8% (active),99% (active),99% (active),91.7% (active),97% (active),97% (active),91.3% (active),98% (active),98% (active),89% (active)
O=[N+]([O-])/C(Cl)=C/C(=C1/Nc2ccccc2O1)[N+](=O)[O-],17%,87% (active),79.9% (active),-11%,47%,65.6%,–,–,–,-12%,47%,65.4%,-15%,53%,71.2% (active),17%,75% (active),69%
CC(=O)OCC1OC(SSc2ccccc2)C(OC(C)=O)C(OC(C)=O)C1OC(C)=O (configuration not stated),-2%,13%,59.4%,-30%,69%,44.6%,10%,7%,58.1%,-13%,5%,45%,–,–,–,-17%,73% (active),53.9%
Cc1ccc2c(c1)C1(SCC(=O)N1c1ccc(Cl)cc1)C(=O)N2 (configuration not stated),1%,57%,48.6%,6%,36%,16.4%,5%,62%,77.8% (active),-1%,28%,20.8%,–,–,–,-5%,69%,67.9%
Cc1ccc(S(=O)(=O)CC2(Br)CCc3ccccc3C2=O)cc1 (configuration not stated),39%,71% (active),74.8% (active),31%,15%,62.5%,40%,74% (active),75.3% (active),1%,18%,38.6%,12%,60%,42.5%,23%,48%,54.8%
C=CCOc1ccc(-c2ccccc2)cc1C(=O)NC,-9%,-5%,1.25%,2%,-6%,6.3%,-2%,20%,5.1%,-42%,-5%,8.95%,–,–,–,-3%,20%,22.1%
CC(C)c1ccc(C(=O)C2CC2)cc1,-23%,0%,34.6%,-10%,-27%,42.9%,-12%,-14%,50.6%,9%,24%,40.5%,–,–,–,-22%,-18%,21%
CCCCCCSC(=Cc1cccc[n+]1C)SCCCCCC,98% (active),96% (active),99.5% (active),100% (active),98% (active),99.7% (active),100% (active),98% (active),99.7% (active),99% (active),95% (active),99.3% (active),98% (active),94% (active),99.5% (active),100% (active),97% (active),99.4% (active)
O=c1oc(-c2ccccc2)nc2ccccc12,4%,41%,76.5% (active),4%,17%,31.2%,–,–,–,4%,4%,27.5%,0%,11%,38.9%,-4%,20%,42.8%
CCOC(=O)Cc1csc2[n+]1C(=O)/C(=C/c1ccc(OC)c(OC)c1)S2,-11%,11%,95.2% (active),-14%,10%,94.2% (active),-11%,14%,94.2% (active),-1%,8%,93% (active),-22%,-2%,95.7% (active),-17%,17%,93% (active)

# Source: PubChem BioAssay (NCI)
